This passage reports log2 fold change results from the supplement of paper PMC10849652.

Targets with a hit are over-represented here; the source holds about 7,900 in all. About 0.6% of all pairs of compound and target were hits. Values without a mark were called inactive.

Holding throughout (assay): log2 fold change, soluble protein after heating vs DMSO (PISA); higher = thermal stabilisation; K562 cells, 10 uM, 30 min; active = over 0.2 and 3.5 SD of the protein, either way, in both replicates (recomputed)
Compound in one assay: C#Cc1cccc(Nc2ncnc3cc(OCCOC)c(OCCOC)cc23)c1 [erlotinib]
In short, it runs like this: (§1)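 For each measurement, 10 μM compound was applied for 30 min to K562 cells at 2×10^6 cells/mL. Aliquots were heated for 3 min across 48°C-58°C, pooled, and extracted in PBS with 0.5% NP-40 at 4°C; the supernatant after 21,000xg for 90 min was soluble protein. This was quantified by TMTpro 16plex LC-MS/MS with channel sums equalised, and thermal stability was reported relative to control samples from duplicates, on a log2 fold-change scale.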

Compound in assay [1]: C1=CC(=CC=C1C2=NC3=C(N2)C=C(C=C3)C(=O)N)OC4=CC=C(C=C4)Cl
The gist of the method:
as §1

Compound in assay [2]: C1=CC2=NC=CN=C2C=C1/C=C/3\C(=O)NC(=O)S3
The gist of the method: as §1

Compound in a further assay: C=CC(=O)N1CCC[C@@H](n2nc(-c3ccc(Oc4ccccc4)cc3)c3c(N)ncnc32)C1 [ibrutinib]
The gist of the method: as §1

Compound in assay [3]: CC(C)C1=C2N=C(C=C(N2N=C1)NCC3=CC=CC=C3)NCCCCCCN
In short, it runs like this: as §1

Compound in assay [4]: CC1=C(C(CC(=O)N1)C2=CC=C(C=C2)C(F)(F)F)C(=O)NC3=C(C=C4C(=C3)C=NN4)F
In short, it runs like this: as §1

Compound in assay [5]: C1=CC(=C(C=C1Cl)C2=NC3=NC=CN=C3C(=N2)NC4=CC=NC=C4)F
In short, it runs like this: as §1

Compound in assay [6]: C1=CC=C(C=C1)C2=NC(=C(N2)C3=CC=NC=C3)C4=CC(=C(C=C4)Cl)O
In short, it runs like this:
as §1

Compound in assay [7]: C1CCN(C1)C(=O)NC2=CC=CC(=C2)NC3=NC=C(C(=N3)NCCC4=CN=CN4)Br
The gist of the method: as §1

Compound in assay [8]: C1CN(CCC1(CC2=CC=C(C=C2)Cl)N)C3=NC=NC4=C3C=CN4
In short, it runs like this:
as §1

Compound in the next assay: C1COCCN1CCN2C3=CC=CC=C3N=C2NC(=O)C4=CC(=CC=C4)[N+](=O)[O-] [IRAK-1-4 Inhibitor I]
The gist of the method:
as §1

Compound in the next assay: CC(C)(C)Cn1c(N)nc2ccc(-c3[nH]c(C(C)(C)C)nc3-c3ccc(F)cc3)nc21 [ralimetinib]
In short, it runs like this:
as §1

Compound in assay [9]: CC(C)(O)CC(=O)NCCn1ccc2ncnc(Nc3ccc(Oc4cccc(C(F)(F)F)c4)c(Cl)c3)c21
In short, it runs like this: as §1

Compound in assay [10]: CC(C)C[C@@H](C=O)NC(=O)[C@H](CC(C)C)NC(=O)[C@H](CC(C)C)NC(=O)OCc1ccccc1
The gist of the method: as §1

Compound in the next assay: CC(C)N(C[C@H]1O[C@@H](n2cnc3c(N)ncnc32)[C@H](O)[C@@H]1O)[C@H]1C[C@@H](CCc2nc3cc(C(C)(C)C)ccc3[nH]2)C1 [pinometostat]
In short, it runs like this:
as §1

Compound in assay [11]: CC1=C(C2=C(C=C1)C(=O)C3=CC=CC=C3N2CCCN)C
In short, it runs like this: as §1

Compound in assay [12]: C/C(=N\NC(=O)C1=CC(=CC=C1)S(=O)(=O)N2CCOCC2)/C3=C(C=CC(=C3)Cl)O
The gist of the method:
as §1

Compound in assay [13]: C1=CC2=C(C=CC(=C2)/C=C\3/C(=O)NC(=NCC4=CC=CS4)S3)N=C1
The gist of the method: as §1

Compound in assay [14]: C1=CC=C2C(=C1)C3=NNC4=CC=CC(=C43)C2=O
In short, it runs like this: as §1

Compound in assay [15]: CC(=O)c1cnc2ccc(-c3cc(Cl)c(O)c(Cl)c3)nc2c1N[C@H]1CC[C@H](CN(C)C)CC1
The gist of the method:
as §1

Chain of UniProt Q13362 (Q13362 whole entry, looked up): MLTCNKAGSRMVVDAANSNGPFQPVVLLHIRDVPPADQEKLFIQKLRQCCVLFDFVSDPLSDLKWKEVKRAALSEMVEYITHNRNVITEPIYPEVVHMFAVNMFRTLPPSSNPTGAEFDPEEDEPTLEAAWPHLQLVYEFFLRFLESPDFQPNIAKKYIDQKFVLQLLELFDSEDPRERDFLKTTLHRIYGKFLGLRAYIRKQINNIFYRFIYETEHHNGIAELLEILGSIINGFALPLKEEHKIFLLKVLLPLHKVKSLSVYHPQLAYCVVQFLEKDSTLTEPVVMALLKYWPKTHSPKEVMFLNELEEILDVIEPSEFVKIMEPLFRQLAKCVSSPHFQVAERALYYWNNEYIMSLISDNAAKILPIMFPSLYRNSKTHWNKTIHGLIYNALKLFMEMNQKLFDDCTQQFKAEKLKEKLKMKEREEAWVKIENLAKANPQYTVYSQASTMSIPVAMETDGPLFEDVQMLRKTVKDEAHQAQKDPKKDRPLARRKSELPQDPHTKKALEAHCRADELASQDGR
Chain of UniProt Q5JVF3 (Q5JVF3 whole entry, looked up): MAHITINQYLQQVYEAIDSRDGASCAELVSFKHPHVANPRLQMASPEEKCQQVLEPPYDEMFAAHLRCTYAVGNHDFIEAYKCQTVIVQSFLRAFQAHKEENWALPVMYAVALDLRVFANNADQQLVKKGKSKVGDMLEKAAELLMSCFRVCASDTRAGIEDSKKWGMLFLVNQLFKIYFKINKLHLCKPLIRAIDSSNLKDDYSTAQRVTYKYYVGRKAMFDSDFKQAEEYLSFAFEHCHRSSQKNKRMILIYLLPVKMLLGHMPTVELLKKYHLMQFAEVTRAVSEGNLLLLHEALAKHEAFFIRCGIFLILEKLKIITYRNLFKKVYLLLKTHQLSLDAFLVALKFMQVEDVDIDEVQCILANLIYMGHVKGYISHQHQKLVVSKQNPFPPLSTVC
Chain of UniProt Q8N2W9 (Q8N2W9 whole entry, looked up): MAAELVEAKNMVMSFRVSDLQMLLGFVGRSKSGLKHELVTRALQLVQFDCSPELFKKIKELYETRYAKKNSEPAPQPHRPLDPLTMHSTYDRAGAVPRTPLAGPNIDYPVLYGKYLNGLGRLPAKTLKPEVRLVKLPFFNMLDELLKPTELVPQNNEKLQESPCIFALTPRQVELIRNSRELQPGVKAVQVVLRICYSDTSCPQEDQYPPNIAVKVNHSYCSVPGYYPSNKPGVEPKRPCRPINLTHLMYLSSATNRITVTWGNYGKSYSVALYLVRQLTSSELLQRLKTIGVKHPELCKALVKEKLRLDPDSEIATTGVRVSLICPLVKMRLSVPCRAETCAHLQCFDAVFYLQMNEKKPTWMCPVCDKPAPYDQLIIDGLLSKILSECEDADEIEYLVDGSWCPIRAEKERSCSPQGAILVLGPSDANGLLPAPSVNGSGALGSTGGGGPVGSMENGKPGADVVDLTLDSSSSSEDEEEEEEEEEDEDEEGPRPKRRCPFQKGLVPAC
Chain of UniProt Q68D20 (Q68D20 whole entry, looked up): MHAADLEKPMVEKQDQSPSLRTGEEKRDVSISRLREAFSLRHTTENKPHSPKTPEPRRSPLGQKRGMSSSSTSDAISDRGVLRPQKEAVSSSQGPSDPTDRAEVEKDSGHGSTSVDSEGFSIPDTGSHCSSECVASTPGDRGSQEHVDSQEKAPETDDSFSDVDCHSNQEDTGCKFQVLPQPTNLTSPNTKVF
Chain of UniProt Q7Z3K3 (Q7Z3K3 whole entry, looked up): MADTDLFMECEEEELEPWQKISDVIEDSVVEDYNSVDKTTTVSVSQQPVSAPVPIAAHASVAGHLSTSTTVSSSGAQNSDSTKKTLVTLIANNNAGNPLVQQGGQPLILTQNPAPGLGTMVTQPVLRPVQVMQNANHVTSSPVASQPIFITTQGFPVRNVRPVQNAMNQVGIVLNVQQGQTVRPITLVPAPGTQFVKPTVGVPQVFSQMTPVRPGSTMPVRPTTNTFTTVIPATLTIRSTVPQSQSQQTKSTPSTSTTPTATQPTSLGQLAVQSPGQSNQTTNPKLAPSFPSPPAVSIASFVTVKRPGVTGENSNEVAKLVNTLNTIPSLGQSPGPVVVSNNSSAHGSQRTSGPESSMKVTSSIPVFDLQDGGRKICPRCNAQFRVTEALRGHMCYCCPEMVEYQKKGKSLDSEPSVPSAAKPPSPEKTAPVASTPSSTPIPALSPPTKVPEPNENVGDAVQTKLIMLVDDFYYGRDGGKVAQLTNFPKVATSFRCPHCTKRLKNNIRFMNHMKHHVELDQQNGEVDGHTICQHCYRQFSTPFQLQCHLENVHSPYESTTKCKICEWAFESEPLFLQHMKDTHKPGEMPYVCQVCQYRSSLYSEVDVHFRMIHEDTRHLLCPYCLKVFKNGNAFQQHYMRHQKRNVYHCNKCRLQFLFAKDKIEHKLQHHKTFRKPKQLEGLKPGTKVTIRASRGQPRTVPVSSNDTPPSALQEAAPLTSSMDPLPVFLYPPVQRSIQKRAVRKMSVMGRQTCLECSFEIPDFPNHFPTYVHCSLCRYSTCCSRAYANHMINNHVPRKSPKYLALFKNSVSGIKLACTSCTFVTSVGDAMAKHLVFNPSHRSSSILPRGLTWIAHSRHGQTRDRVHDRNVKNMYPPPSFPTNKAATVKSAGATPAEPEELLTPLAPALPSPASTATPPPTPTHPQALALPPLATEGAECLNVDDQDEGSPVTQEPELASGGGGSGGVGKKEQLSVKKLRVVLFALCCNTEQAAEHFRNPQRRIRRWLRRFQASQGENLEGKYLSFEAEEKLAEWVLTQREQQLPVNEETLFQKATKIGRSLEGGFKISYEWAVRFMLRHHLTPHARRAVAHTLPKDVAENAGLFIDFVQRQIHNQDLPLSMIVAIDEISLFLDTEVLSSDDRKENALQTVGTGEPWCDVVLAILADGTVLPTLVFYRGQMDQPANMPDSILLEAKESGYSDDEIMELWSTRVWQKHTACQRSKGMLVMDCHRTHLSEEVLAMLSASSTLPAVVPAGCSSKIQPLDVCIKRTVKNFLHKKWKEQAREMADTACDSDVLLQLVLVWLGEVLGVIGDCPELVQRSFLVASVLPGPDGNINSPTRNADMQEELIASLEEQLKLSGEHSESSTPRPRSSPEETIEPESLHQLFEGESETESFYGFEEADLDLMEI
Chain of UniProt Q9BZL4 (Q9BZL4 whole entry, looked up): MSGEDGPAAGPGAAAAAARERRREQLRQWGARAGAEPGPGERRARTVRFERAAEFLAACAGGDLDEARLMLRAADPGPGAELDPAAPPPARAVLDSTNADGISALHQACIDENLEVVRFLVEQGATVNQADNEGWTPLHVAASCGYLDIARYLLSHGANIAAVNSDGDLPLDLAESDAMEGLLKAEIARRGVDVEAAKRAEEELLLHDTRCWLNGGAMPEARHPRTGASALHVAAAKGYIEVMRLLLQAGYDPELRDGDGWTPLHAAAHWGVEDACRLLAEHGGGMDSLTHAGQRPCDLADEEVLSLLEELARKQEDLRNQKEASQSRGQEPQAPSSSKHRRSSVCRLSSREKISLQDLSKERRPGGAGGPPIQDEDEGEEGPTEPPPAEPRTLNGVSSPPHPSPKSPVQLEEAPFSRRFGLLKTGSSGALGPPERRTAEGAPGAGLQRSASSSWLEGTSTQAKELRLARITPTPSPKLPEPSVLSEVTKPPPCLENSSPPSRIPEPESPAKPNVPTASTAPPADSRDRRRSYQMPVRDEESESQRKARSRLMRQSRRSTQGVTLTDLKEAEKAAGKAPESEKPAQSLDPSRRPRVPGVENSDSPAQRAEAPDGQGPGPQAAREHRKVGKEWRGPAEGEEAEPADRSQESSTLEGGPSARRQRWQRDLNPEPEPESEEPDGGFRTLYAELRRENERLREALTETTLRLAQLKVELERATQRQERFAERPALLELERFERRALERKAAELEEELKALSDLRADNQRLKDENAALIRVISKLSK
Chain of UniProt O60237 (O60237 whole entry, looked up): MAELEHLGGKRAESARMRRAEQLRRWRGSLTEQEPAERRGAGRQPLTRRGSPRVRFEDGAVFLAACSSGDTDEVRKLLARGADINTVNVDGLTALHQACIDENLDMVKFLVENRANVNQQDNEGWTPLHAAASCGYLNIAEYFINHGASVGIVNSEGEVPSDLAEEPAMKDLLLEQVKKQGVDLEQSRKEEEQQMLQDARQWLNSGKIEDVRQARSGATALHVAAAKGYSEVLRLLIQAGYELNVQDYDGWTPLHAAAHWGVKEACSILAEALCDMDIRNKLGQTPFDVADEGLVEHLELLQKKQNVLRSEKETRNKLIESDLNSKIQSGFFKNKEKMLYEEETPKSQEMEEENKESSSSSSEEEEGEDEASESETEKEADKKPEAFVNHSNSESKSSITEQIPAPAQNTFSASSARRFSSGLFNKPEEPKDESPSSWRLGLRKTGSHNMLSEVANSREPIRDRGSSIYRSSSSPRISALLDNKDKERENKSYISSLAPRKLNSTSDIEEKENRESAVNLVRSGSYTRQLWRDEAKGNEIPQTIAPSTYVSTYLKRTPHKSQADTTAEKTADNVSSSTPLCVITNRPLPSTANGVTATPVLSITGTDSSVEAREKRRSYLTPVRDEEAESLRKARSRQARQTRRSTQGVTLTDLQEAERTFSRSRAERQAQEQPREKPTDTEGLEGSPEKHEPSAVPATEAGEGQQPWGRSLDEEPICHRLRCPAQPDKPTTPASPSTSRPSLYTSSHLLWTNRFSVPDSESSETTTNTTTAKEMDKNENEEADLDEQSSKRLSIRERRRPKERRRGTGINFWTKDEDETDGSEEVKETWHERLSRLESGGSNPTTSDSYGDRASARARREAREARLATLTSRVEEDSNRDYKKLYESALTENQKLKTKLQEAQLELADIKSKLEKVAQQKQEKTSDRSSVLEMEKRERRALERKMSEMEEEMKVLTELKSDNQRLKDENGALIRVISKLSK
Chain of UniProt O75365 (O75365 whole entry, looked up): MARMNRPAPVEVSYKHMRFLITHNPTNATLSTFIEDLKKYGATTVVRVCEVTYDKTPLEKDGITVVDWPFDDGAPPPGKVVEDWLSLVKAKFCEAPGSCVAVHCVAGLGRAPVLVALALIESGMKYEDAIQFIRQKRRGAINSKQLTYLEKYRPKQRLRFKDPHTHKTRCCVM

As for PPP1R12B isoform 6 (UniProt O60237), the log2 fold change in the assay with erlotinib was 0.226; in assay [1], 0.001; in assay [2] it was -0.081; in the assay with ibrutinib, 0.075; in assay [3], -0.074; in assay [4] it was -0.346 (active).
Regarding PIAS4 (UniProt Q8N2W9), the log2 fold change is 0.061 in assay [5]; -0.214 in [6]; 0.129 in assay [7]; -0.045 in assay [8]; -0.111 with IRAK-1-4 Inhibitor I; -0.005 with ralimetinib. The log2 fold change in assay [9] was -0.781 (active); in assay [10] it was 0.035; in the assay with pinometostat it was 0.037; in assay [11], -0.275.
For PTP4A3 (UniProt O75365), the values for the log2 fold change (in assay [2]; in the assay with ibrutinib) were -0.041 and 0.079, respectively.
Consider PDE4DIP (UniProt E9PS60), for which the log2 fold change in the assay with erlotinib is 0.086; in assay [1] it was -0.175; with IRAK-1-4 Inhibitor I, -0.183; in [3], 0.171; in the assay with pinometostat it was 0.178.
Turning to PSD3 (UniProt Q9NYI0), the log2 fold change was -0.022 in assay [12]; 0.1 in assay [13]; -0.001 in [6]; 0.018 in assay [14]; 0.014 with IRAK-1-4 Inhibitor I; -0.024 in assay [15]. Also, the log2 fold change was -0.026 in the assay with ralimetinib, -0.055 in assay [10], -0.037 in the assay with pinometostat and -0.016 in [4].
For PHRF1 (UniProt Q9P1Y6), the log2 fold change was -0.161 with erlotinib; 0.082 in assay [1]; 0.073 in assay [6]; -0.144 with ralimetinib; 0.718 (active) in assay [3]; 0.119 in [10].
Turning to PSMC1 (UniProt G3V4X1), the log2 fold change was 0.149 with erlotinib, -0.001 in [1], -0.089 in assay [3] and 0.029 in [4].
With PPP2R5C isoform 2 (UniProt Q13362), the log2 fold change with erlotinib is -0.012; in assay [1], -0.02; in assay [2] it was -0.011; in assay [6], -0.039; with IRAK-1-4 Inhibitor I, -0.036; with ibrutinib, -0.038. Further, the log2 fold change with ralimetinib was 0.026; in [3], -0.146; in assay [10], -0.095; with pinometostat, -0.017.
Consider PPP1R12C (UniProt Q9BZL4), for which the log2 fold change with erlotinib was -0.13; in [5] it was -0.011; in assay [1], -0.059; in assay [2] it was 0.064; in assay [6], 0.037; in [7], -0.05. The log2 fold change is -0.238 in [8]; -0.024 with ibrutinib; -0.028 in the assay with ralimetinib; 0.045 in assay [9]; -0.126 in [3]; -0.041 in assay [10]. Further, the figures for the log2 fold change in assay [4] and in assay [11] were -0.291 and -0.157, respectively.
Take POLB (UniProt P06746): the log2 fold change with erlotinib was -0.236; in [5], -0.186; in assay [1] it was 0.094; in [6], 0; in assay [7], -0.118; in assay [8], 0.002. Moreover, the log2 fold change in the assay with ralimetinib is 0.14; in assay [9], -0.222; in assay [3], 0.091; in assay [10] it was 0.143; in [4] it was -0.168; in [11], 0.175.
In the case of POGZ (UniProt Q7Z3K3), the log2 fold change in the assay with erlotinib is 0.006; in assay [12] it was 0.085; in assay [5] it was 0.044; in assay [1], 0.033; in assay [13], -0.172; in assay [6] it was 0.023. Moreover, the log2 fold change was 0.082 in assay [14]; 0.026 in assay [7]; 0.115 in assay [8]; -0.133 with IRAK-1-4 Inhibitor I; -0.183 in assay [15]; 0.083 with ralimetinib. Also, the log2 fold change was -0.035 in assay [9]; 0.066 in assay [3]; 0.038 in assay [10]; -0.05 in the assay with pinometostat; -0.826 (active) in assay [11].
For PRKX (UniProt P51817), the log2 fold change with erlotinib was 0.169; in assay [1] it was 0.035; in [2] it was 0; with ibrutinib it was -0.005; in assay [3], -0.274.
Take PMS2CL (UniProt Q68D20): the log2 fold change in [5] is 0.094; in [6], -0.023; in the assay with ralimetinib, -0.21; in assay [9] it was -0.042; in assay [10], -0.258; in assay [4], 0.231.
PUF60 isoform 2 (UniProt Q9UHX1): the log2 fold change in assay [12] was 0.242; in assay [13] it was -0.242; in [2] it was 0.086; in [6], 0.05; in assay [14], 0.046; in [7], -0.148. Moreover, the log2 fold change in [8] was -0.148; with ibrutinib, 0.035; in [15] it was -0.329; in the assay with ralimetinib, 0.25; in [10] it was -0.203; in [11], -0.052.
Consider PCID2 (UniProt Q5JVF3), for which the log2 fold change with erlotinib is 0.086; in [5], -0.088; in assay [1], -0.021; in [2] it was 0.028; in assay [6] it was -0.005; in assay [7], -0.086. Also, the log2 fold change was -0.161 in assay [8]; -0.008 with IRAK-1-4 Inhibitor I; -0.015 with ibrutinib; 0.007 with ralimetinib; 0.063 in assay [9]; -0.428 (active) in assay [3]. Moreover, the log2 fold change in assay [10] is -0.02; with pinometostat, 0.037; in [4], 0.035; in assay [11] it was 0.06.
As for PLCXD1 (UniProt Q9NUJ7), the log2 fold change is 0.025 in assay [2]; -0.012 in assay [6]; 0.021 in the assay with ibrutinib; 0.113 with ralimetinib; 0.175 in assay [10].
